Experimental data taken from PubChem BioAssay (NCI).
This is part of a sample that, as a whole, favours compounds with a hit. Of some 83,000 tested, about 20% had one in any assay.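 Single-dose data. Exposure time 48 hours. Values below 10 considered active.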 Unmarked numbers belong to inactive results. Active and inactive are the calls of the source.

Tests used:
Assay in all cases: NCI-60 one-dose screen, 48 h (100 = growth as untreated, 0 = no growth, -100 = all killed)
Settings in all cases: 10 µM unless noted
SK-MEL-2 melanoma = tested on: SK-MEL-2 melanoma
EKVX NSCLC = tested on: EKVX NSCLC
SN12C renal = tested on: SN12C renal
UO-31 renal = tested on: UO-31 renal
TK-10 renal = tested on: TK-10 renal
ACHN renal = tested on: ACHN renal
CAKI-1 renal = tested on: CAKI-1 renal
A498 renal = tested on: A498 renal
CCRF-CEM leukemia = tested on: CCRF-CEM leukemia
MOLT-4 leukemia = tested on: MOLT-4 leukemia

Compound | growth (SK-MEL-2 melanoma) | growth (EKVX NSCLC) [%] | growth (SN12C renal) [%] | growth (UO-31 renal) | growth (TK-10 renal) [%] | growth (ACHN renal) | growth (CAKI-1 renal) | growth (A498 renal) | growth (CCRF-CEM leukemia) | growth (MOLT-4 leukemia)
O=C(Cc1ccccc1)Nc1cccc(N=Cc2ccccc2O)c1 | 116% | 104 | 96.6 | 77.6% | 103 | 110% | 80.8% | 115% | 106% | 101%
C/C(=N\O)c1ccc(NC(=O)CSc2nnc(-c3cc(-c4ccc(S(C)(=O)=O)cc4)nc4ccccc34)n2-c2ccccc2)cc1 | 100% | 84.7 | 89.2 | 65.2% | 107 | 90.8% | 73.8% | 53.1% | 68.2% | 57.9%
COc1ccc(Cn2cc3c(c2-c2ccccc2)CCc2cnoc2-3)cc1 | 64.6% | 44.1 | 37.3 | 36.5% | 91.9 | 46.6% | 34% | 33.3% | 8.41% (active) | 25.5%
Cc1ccc(C(=O)Nc2cccc(C#Cc3cccc4[nH]nc(N)c34)c2)cc1C(F)(F)F | 29.2% | 92.4 | 65.2 | 36.7% | 86.6 | 44.7% | 120% | 81.2% | 52.9% | 45%
COc1ccc(-c2nn(-c3ccccc3)cc2/C=C/C(=O)NNC(=O)Nc2ccc(C)cc2)cc1 | 102% | 97.2 | 97 | 84.2% | 99 | 102% | 91.5% | 109% | 47.4% | 43%
CC1(C)CC[C@]2(C(=O)N[C@H](CO)Cc3ccccc3)CC[C@]3(C)C(=CC[C@@H]4[C@@]5(C)CCCNC(C)(C)[C@@H]5CC[C@]43C)[C@@H]2C1 | 107% | 90.9 | 78.6 | 66.5% | 95.5 | 101% | 77.3% | 85.1% | 41.8% | 35.1%
CCc1n(Cc2ccc3ccccc3n2)cc[n+]1Cc1ccc2ccccc2n1 | -27.3% (active) | 31.9 | 10.7 | 89.5% | 41.9 | 93.3% | 98% | 84.9% | 28.1% | 28.6%
O=C1Nc2ccccc2/C1=C\c1c[nH]c2ccc(Br)cc12 | 66.8% | 79.5 | 84.9 | 46% | 75.3 | 53.6% | 55% | 108% | 66.1% | 62.1%
O=P(O)(O)OCC1OC(n2cnc3c(NCc4ccco4)ncnc32)C(O)C1O (stereo not given) | 89.2% | 48.6 | 12.1 | -6.51% (active) | 60.9 | 4.1% (active) | -42.3% (active) | 7.68% (active) | -31.5% (active) | 16%
CC(=O)O[C@H]1C[C@@H]2C(C)(C)C(=O)CC[C@@]2(C)c2ccc(C(C)C)cc21 | 109% | 99.3 | 107 | 91.8% | 97.2 | 107% | 89.6% | 100% | 108% | 108%
CC(=O)/C(=C/c1ccc([N+](=O)[O-])cc1)C(=O)c1ccccc1 | 89.4% | 101 | 91.6 | 69.1% | 87.8 | 83.8% | 96.3% | 112% | 33.7% | 21.4%
CCOC(=O)c1cc(C(=O)c2cc(OC)c(OC)c(OC)c2)n2ccccc12 | 40.4% | 42 | 54 | 50.6% | 49.3 | 58.4% | 38.9% | -1.31% (active) | 17% | 24.3%
CC1=C(C(=O)Nc2ccccc2)C(c2ccc3c(c2)OCO3)NC(=S)N1 (stereo not given) | 106% | 107 | 104 | 88.2% | 97.8 | 107% | 97.1% | 114% | 115% | 112%
O=c1ccc(=O)n(-c2nc(-c3ccc([N+](=O)[O-])cc3)cs2)[nH]1 | 108% | 101 | 101 | 82.4% | 107 | 102% | 101% | 87.9% | 99.4% | 86.5%
O=C(NC1CC(F)C1)c1cc2cccnc2n1-c1ccc(Cl)c(Cl)c1 (stereo not given) | 105% | 98.5 | 96.4 | 69.7% | 90.2 | 95.5% | 84.4% | 99% | 99.7% | 98.9%
Cc1cccc(Oc2ccc(Nc3ncnc4ccc(NC(=O)CN5CCN(C)CC5)cc34)cc2Cl)c1 | -70.7% (active) | 25.1 | 46.4 | 22.2% | 18.8 | -7.41% (active) | 12.9% | 5.9% (active) | 4.6% (active) | 3.77% (active)
Cc1ccc(S(=O)(=O)OCCCOS(=O)(=O)c2ccc(C)cc2)cc1 | 101% | 99.7 | 98.1 | 71.3% | 109 | 96% | 68.3% | 106% | 79.1% | 62.5%
N#Cc1ccc(O)c(C2=NCC(Cc3ccccc3)O2)c1 (stereo not given) | 38.8% | 45 | 51.9 | 22% | 51.4 | 38.6% | 12.9% | 84.9% | 33.6% | 46.6%
CCNc1ccc(-c2nc3ccccc3n3cccc23)cc1 | 87.9% | 71 | 78 | 51.6% | 82.7 | 73.9% | 57% | 62.5% | 68.2% | 71.2%
O=C(O)[C@@H](Cc1ccc2ccccc2c1)NC(=O)n1c2ccccc2c2ccccc21 | 33.3% | 47.9 | 34.1 | 38.9% | 58.1 | 48.8% | 30.5% | 9.24% (active) | 13% | 24.5%
CN(C)c1ccc(-c2ccc3c(c2)c(-c2ccccc2)nc(=O)n3C)cn1 | 26.8% | 69.6 | 42.6 | 42.3% | 56.4 | 49.9% | 34.7% | 25.8% | 13% | 29.9%
NC(=O)c1cnc(Nc2cccc(N)c2)nc1NCCCNC(=O)C1CCC1 | 65.2% | 93 | 33 | 27.8% | 32.1 | 49.5% | 37.2% | 90.4% | 25.9% | 26.1%
O=C(Nc1ccc(Cl)cc1)Oc1c(Cl)c(Cl)c(Cl)c(Cl)c1Cl | 95.7% | 80.6 | 97.6 | 78.5% | 115 | 87.9% | 86.1% | 74.6% | 92.1% | 95.6%
Cc1ccc2c(=O)cc(C(=O)Nc3sc4c(c3C(=O)NCc3cccnc3)CCCC4)oc2c1C | 109% | 103 | 95.3 | 78.5% | 116 | 96.8% | 90.6% | 89.1% | 93% | 90.3%
O=C1/C(=C/c2ccc(O)c(O)c2)COc2ccc(-c3ccccc3)cc21 | 59% | 78.8 | 13.9 | -64.6% (active) | 25.8 | 15.3% | 4.86% (active) | 30.7% | 16.2% | 10.9%
